For assay [1], the target named is Death-associated protein kinase 1 (Homo sapiens) (UniProt P53355). Conditions: at 1 µM.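 Further: each value is a mean inhibition figure.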
The target in assay [2] is T1, Serine/threonine-protein kinase DCLK2 (Homo sapiens) (UniProt Q8N568).
T1 sequence (whole entry): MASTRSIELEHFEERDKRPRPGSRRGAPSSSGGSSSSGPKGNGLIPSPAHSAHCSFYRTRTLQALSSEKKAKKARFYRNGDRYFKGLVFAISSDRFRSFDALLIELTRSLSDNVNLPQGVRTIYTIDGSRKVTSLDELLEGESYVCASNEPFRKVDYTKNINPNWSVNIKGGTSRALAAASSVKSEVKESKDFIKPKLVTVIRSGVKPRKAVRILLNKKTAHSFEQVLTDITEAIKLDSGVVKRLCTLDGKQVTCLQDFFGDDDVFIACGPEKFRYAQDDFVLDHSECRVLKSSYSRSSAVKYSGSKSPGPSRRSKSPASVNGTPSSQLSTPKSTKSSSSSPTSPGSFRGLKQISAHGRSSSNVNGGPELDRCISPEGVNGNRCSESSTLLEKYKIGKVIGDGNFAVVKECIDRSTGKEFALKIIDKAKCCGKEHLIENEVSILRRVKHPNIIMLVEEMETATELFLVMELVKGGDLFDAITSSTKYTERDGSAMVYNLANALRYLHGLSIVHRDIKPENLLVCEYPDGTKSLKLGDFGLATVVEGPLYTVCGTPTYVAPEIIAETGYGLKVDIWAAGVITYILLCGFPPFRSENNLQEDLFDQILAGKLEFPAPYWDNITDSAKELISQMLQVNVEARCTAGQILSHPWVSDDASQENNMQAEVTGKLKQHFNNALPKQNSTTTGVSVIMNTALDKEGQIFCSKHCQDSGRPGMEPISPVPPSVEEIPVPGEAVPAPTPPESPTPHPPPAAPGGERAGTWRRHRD
Conditions: at 0.1 µM.

Assay [3] addresses T1, Serine/threonine-protein kinase DCLK2 (Homo sapiens). Conditions: at 1 µM.
Assay [4] concerns the target MAP kinase-activated protein kinase 2 (Homo sapiens) (UniProt P49137). Conditions: at 0.1 µM.
Assay [5] shares this target. Conditions: at 1 µM.
For assay [6], the target named is MAP kinase-activated protein kinase 3 (Homo sapiens) (UniProt Q16644). Conditions: at 0.1 µM.
Sequence of MAP kinase-activated protein kinase 3 (Homo sapiens) (Q16644 whole entry, looked up): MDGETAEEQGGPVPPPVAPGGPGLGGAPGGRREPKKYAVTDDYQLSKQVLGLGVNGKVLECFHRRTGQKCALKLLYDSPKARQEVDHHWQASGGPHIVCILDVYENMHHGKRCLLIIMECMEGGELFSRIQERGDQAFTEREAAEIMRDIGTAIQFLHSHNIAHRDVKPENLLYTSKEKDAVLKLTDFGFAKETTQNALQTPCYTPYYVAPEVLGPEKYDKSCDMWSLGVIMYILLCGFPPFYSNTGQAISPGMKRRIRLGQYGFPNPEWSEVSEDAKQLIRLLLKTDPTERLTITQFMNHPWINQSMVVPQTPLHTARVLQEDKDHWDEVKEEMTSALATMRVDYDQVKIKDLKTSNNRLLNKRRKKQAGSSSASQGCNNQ
Assay [7] has the same target. Conditions: at 1 µM.
In assay [8] the target is Serine/threonine-protein kinase MARK1 (Homo sapiens) (UniProt Q9P0L2). Conditions: at 0.1 µM.
Sequence of Serine/threonine-protein kinase MARK1 (Homo sapiens) (Q9P0L2 whole entry, looked up): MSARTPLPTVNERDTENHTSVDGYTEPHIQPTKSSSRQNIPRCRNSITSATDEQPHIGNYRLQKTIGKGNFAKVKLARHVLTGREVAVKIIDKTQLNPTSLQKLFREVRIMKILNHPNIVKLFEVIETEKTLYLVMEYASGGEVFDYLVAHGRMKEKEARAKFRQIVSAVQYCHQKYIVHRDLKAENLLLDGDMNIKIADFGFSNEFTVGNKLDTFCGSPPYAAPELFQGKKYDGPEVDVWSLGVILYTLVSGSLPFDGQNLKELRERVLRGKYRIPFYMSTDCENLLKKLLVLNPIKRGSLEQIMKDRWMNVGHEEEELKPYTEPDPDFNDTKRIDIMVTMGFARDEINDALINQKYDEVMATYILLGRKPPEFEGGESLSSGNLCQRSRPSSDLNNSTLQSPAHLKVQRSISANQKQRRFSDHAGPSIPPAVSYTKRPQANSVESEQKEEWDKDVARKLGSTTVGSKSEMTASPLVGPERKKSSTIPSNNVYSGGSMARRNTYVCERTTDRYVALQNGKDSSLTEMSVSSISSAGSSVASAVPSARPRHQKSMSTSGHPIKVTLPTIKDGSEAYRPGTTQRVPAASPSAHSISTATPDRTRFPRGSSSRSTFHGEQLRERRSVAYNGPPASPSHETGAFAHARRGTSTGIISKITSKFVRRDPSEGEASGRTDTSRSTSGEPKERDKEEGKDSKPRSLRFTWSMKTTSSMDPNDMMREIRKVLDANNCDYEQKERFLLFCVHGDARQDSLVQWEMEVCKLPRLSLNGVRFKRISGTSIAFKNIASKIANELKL
The target is the same in assay [9]. Conditions: at 1 µM.
Assay [10] has as its target MAP/microtubule affinity-regulating kinase 3 (Homo sapiens) (UniProt P27448). Conditions: at 0.1 µM.
The target is the same in assay [11]. Conditions: at 1 µM.
For assay [12], the target named is T2, MAP/microtubule affinity-regulating kinase 4 (Homo sapiens) (UniProt Q96L34).
T2 sequence (whole entry): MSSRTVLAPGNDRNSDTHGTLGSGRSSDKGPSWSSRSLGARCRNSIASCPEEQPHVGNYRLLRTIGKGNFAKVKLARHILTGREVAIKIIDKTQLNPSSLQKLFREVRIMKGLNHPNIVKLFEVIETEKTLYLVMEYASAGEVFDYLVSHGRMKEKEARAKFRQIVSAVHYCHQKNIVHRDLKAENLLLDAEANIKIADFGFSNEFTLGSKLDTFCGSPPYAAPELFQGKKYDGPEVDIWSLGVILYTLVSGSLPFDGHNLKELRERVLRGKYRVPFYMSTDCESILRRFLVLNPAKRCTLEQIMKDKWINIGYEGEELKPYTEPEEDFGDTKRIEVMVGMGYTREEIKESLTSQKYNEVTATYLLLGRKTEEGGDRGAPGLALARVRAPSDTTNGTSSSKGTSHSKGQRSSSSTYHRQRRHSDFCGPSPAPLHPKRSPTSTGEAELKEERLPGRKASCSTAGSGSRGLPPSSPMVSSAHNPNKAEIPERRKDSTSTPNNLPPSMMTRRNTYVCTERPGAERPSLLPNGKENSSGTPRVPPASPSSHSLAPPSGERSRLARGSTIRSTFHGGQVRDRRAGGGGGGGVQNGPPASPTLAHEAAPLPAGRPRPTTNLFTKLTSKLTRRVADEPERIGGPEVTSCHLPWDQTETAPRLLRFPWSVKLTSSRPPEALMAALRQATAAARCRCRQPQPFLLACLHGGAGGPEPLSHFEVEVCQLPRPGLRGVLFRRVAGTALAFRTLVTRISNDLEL
Conditions: at 0.1 µM.

Assay [13] deals with T2, MAP/microtubule affinity-regulating kinase 4 (Homo sapiens). Conditions: at 1 µM.
For assay [14], the target named is Maternal embryonic leucine zipper kinase (Homo sapiens) (UniProt Q14680). Conditions: at 0.1 µM.
Sequence of Maternal embryonic leucine zipper kinase (Homo sapiens) (Q14680 whole entry, looked up): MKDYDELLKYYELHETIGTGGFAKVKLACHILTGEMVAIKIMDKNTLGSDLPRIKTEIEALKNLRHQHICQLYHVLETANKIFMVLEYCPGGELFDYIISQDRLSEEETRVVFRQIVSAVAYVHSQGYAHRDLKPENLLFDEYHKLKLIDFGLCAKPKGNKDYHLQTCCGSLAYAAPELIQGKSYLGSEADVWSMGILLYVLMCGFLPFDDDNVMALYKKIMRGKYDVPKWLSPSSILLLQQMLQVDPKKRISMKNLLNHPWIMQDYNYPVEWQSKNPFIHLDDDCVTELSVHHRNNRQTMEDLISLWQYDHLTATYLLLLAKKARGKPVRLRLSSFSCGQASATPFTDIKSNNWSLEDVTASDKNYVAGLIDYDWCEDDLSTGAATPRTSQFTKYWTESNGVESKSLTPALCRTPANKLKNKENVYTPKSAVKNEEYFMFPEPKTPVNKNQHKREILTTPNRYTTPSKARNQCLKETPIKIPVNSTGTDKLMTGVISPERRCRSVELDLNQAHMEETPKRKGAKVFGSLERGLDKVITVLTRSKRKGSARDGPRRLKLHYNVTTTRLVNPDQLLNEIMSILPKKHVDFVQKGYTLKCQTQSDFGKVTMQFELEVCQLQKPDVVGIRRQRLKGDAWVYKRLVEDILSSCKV
For assay [15] the target is unchanged. Conditions: at 1 µM.
The target of assay [16] is MAP kinase-interacting serine/threonine-protein kinase 1 (Homo sapiens) (UniProt Q9BUB5). Conditions: at 0.1 µM.
Sequence of MAP kinase-interacting serine/threonine-protein kinase 1 (Homo sapiens) (Q9BUB5 whole entry, looked up): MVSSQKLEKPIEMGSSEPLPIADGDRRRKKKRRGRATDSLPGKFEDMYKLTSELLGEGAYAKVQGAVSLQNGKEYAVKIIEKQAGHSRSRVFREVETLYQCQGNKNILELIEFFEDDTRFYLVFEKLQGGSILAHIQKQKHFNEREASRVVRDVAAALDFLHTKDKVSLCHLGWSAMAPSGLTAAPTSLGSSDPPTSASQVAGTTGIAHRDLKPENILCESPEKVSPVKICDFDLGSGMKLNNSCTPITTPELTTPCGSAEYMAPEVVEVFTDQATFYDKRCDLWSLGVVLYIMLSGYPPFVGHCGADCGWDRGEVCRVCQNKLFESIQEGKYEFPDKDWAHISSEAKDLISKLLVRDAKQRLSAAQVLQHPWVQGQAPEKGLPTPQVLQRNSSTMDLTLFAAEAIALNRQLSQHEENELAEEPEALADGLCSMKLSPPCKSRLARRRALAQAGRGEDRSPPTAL
Assay [17] shares this target. Conditions: at 1 µM.
The target in assay [18] is MAP kinase-interacting serine/threonine-protein kinase 2 (Homo sapiens) (UniProt Q9HBH9). Conditions: at 0.1 µM.
Sequence of MAP kinase-interacting serine/threonine-protein kinase 2 (Homo sapiens) (Q9HBH9 whole entry, looked up): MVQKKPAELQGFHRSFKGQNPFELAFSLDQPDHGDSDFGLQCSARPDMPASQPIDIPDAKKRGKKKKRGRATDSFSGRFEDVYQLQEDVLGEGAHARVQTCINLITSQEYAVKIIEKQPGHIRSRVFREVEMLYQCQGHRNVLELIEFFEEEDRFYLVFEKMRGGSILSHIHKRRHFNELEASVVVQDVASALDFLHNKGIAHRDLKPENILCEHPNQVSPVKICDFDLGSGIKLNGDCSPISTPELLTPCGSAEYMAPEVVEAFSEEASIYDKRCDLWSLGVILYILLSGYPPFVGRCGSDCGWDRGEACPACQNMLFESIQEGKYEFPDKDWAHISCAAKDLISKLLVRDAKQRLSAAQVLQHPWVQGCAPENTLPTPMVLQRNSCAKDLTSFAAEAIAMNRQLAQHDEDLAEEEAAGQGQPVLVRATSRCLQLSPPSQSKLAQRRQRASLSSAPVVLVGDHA
The target is the same in assay [19]. Conditions: at 1 µM.
Assay [20] deals with Serine/threonine-protein kinase MARK2 (Homo sapiens) (UniProt Q7KZI7). Conditions: at 0.1 µM.
Sequence of Serine/threonine-protein kinase MARK2 (Homo sapiens) (Q7KZI7 whole entry): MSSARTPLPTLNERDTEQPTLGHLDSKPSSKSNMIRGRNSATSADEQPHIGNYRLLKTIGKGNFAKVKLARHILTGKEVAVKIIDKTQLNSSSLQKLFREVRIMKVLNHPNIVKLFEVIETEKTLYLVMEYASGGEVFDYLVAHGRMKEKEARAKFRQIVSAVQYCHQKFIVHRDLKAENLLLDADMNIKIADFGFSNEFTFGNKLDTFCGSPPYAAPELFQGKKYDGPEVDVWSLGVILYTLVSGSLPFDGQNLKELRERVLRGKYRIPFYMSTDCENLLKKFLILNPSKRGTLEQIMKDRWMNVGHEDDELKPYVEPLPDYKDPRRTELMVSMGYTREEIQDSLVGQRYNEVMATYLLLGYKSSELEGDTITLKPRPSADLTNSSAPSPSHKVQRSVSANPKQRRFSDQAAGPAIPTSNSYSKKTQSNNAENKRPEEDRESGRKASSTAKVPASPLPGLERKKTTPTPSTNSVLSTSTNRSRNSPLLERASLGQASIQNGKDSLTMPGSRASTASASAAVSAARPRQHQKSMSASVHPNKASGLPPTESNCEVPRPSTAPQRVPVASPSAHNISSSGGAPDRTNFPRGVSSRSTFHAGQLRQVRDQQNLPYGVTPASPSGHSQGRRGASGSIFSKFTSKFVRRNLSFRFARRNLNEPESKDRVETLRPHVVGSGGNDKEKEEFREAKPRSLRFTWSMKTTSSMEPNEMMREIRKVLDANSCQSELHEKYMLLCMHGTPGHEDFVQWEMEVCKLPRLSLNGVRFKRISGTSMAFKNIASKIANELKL

The structures appear in SMILES notation.

We go through 7 compounds from ChEMBL document CHEMBL1961873, “Compounds: GSK PKIS; Assays: Nanosyn kinase panel” (2012).

Sequence of MAP/microtubule affinity-regulating kinase 3 (Homo sapiens) (P27448 whole entry, looked up): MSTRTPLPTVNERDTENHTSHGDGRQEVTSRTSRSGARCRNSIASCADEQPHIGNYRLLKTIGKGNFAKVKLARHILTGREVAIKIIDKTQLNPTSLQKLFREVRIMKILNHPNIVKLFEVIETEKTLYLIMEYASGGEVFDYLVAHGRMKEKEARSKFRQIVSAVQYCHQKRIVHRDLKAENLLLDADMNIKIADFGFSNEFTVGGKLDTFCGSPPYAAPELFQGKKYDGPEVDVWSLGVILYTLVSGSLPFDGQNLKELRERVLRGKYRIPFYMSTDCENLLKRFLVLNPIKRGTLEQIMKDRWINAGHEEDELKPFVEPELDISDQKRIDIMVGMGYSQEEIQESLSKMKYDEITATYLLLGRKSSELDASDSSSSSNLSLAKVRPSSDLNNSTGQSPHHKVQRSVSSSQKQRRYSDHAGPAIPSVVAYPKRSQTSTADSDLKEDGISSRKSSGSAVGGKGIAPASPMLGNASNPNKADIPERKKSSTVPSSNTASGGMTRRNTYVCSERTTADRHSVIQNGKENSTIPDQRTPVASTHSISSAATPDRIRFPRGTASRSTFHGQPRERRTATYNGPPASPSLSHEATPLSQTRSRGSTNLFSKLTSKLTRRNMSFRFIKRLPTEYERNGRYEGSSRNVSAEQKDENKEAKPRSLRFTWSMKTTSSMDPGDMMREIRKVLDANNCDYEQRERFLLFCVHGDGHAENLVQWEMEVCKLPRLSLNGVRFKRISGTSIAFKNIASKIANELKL
Sequence of MAP kinase-activated protein kinase 2 (Homo sapiens) (P49137 whole entry, looked up): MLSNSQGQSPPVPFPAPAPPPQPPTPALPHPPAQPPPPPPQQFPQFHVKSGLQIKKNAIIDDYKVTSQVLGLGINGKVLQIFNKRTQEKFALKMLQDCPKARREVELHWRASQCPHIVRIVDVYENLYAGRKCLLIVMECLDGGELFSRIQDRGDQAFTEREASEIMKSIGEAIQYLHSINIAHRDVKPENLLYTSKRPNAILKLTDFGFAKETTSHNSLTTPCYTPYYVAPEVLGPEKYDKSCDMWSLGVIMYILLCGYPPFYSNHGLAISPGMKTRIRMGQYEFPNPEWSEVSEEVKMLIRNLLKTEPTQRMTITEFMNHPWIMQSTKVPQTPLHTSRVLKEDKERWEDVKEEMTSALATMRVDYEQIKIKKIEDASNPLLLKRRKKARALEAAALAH

Consider `Cc1cc(-c2ccco2)cc(C)c1/C=C/c1cncc(-c2nn[nH]n2)c1`, for which the inhibition (usually the relative decrease from the control value, in per cent) in assay [1] was 0.04%; in assay [2], -1.22%; in assay [3], 0.25%; in assay [4] it was 0.52%; in [5], 0.01%; in [6] it was 1.42%. Besides, the inhibition in assay [7] was 1.25%; in [8], 1.07%; in assay [9], 1.26%; in assay [10], -0.4%; in assay [11], 1.64%; in assay [12] it was 1.35%. Also, the inhibition was determined as 1.35% in assay [13]; 1.3% in assay [14]; 0.19% in assay [15]; 3.16% in assay [16]; 29.9% in [17]; 4.58% in [18]. Moreover, the figures for the inhibition in assay [19] and in [20] were 35.2% and 1.91%, respectively.
For the compound `NS(=O)(=O)c1ccc(N/C=C2\C(=O)Nc3ccc4ncsc4c32)cc1`, the inhibition stood at 9.33% in assay [1]; 0.08% in assay [2]; 5.55% in [3]; 2.68% in [4]; 2.48% in [5]; 7.84% in assay [6]. Also, the inhibition was found to be 10.4% in assay [7]; 13.6% in [8]; 53.8% in [9]; 8.01% in [10]; 42.9% in assay [11]; 11% in assay [12]. Also, the inhibition in assay [13] was determined as 46.3%; in assay [14], 38.6%; in assay [15], 89.5%; in assay [16] it was 4.69%; in assay [17], 24%; in assay [18], 0.94%. The inhibition is 10.5% in [19] and 6.29% in [20].
Regarding `NS(=O)(=O)c1ccc(-c2ccc3c(NC(=O)C4CC4)n[nH]c3c2)cc1`, the inhibition in assay [1] was 4.32%; in [2], 0.37%; in assay [3] it was 0.39%; in assay [4] it was 1.09%; in [5], 0.96%; in [6], 2.61%. Moreover, the inhibition was 2.69% in assay [7]; 1.75% in assay [8]; 2.18% in assay [9]; 2.65% in assay [10]; 5.56% in assay [11]; 0.63% in assay [12]. Besides, the inhibition stood at 2.61% in assay [13]; 0.83% in assay [14]; 1.42% in assay [15]; 4.28% in assay [16]; 17.9% in [17]; 0.71% in [18]. For the same compound, the inhibition in [19] is 6.29%; in [20], 0.75%.
For the compound `CCn1c(-c2nonc2N)nc2c(C#CC(C)(C)O)ncc(OCC3CCNCC3)c21`, the inhibition is 1.75% in [1]; -3.05% in assay [2]; -1.26% in [3]; 0.79% in [4]; 1.63% in assay [5]; 2.86% in assay [6]. For the same compound, the inhibition amounted to 1.31% in assay [7]; 15.5% in assay [8]; 61.3% in assay [9]; 13% in [10]; 68.8% in [11]; 10.5% in assay [12]. The inhibition in [13] amounted to 54.5%; in assay [14] it was 6.83%; in [15], 31.6%; in assay [16], 1.39%; in assay [17], 9.05%; in assay [18] it was 0.56%. In addition, the inhibition in assay [19] was found to be 4.38%; in assay [20], 11.3%.
Regarding `Nc1nonc1-c1nc2cnccc2n1C1CCCCC1`, the inhibition was -1.97% in [1]; -0.3% in assay [2]; 1.52% in [3]; -1.18% in assay [4]; -1.08% in assay [5]; -2.2% in assay [6]. The inhibition in assay [7] was -2.76%; in [8] it was 2.89%; in [9], 16.5%; in assay [10], 4.04%; in assay [11], 24.2%; in assay [12], 2.83%. Besides, the inhibition is 10.8% in assay [13]; 10.3% in [14]; 74.6% in [15]; -0.38% in assay [16]; 4.63% in [17]; 0.19% in [18]. Further, the inhibition in [19] amounted to 8.42%; in assay [20], 3.67%.
Consider `COc1cc2c(cc1Nc1nc(Nc3ccsc3C(N)=O)c3cc[nH]c3n1)N(C(=O)CN(C)C)CCC2`, for which the inhibition in [1] is 4.14%; in assay [2], -2.25%; in assay [3] it was 0.34%; in [4] it was -0.32%; in assay [5], -2.2%; in assay [6], 6.83%. The inhibition in assay [7] stood at 6.01%; in [8], 2.48%; in [9], 5.99%; in [10], 2.11%; in assay [11], 4.97%; in assay [12] it was 0.47%. The inhibition in assay [13] is 0.65%; in [14] it was 1.24%; in [15] it was 11.3%; in [16], 0.63%; in assay [17], 0.17%; in assay [18], -0.68%. For the same compound, the inhibition worked out at 0.28% in assay [19] and 2.05% in assay [20].
`COc1cccc(COc2cc(-n3cnc4ccccc43)sc2C(N)=O)c1`: the inhibition was 1.02% in assay [1]; -0.3% in [2]; 0.3% in [3]; -0.08% in assay [4]; -1.3% in [5]; 2.28% in assay [6]. In addition, the inhibition was determined as 3.61% in assay [7]; 0.58% in assay [8]; 1.16% in assay [9]; 2.28% in assay [10]; 2.02% in [11]; 1.15% in [12]. The inhibition in assay [13] is 1%; in assay [14], -2.92%; in [15], -8.42%; in assay [16], 1.73%; in assay [17], 12%; in assay [18] it was -0.04%. In addition, the inhibition in [19] is 6.31%; in assay [20] it was -2.23%.
